This note sets out measurements from PubChem BioAssay AID368 (University of Pittsburgh Molecular Library Screening Center, 2006).

Structures are written as SMILES. In all, about 65,000 compounds went through this assay and about 85 (0.1%) were called active. This is one part of a sample in which actives are shown more often than they occur. Values without a mark were called inactive. Cut-off read from the data, not from the text of the source: active = inhibition above about 50%; inactive = the rest.

Sequence of M-phase inducer phosphatase 2 (Homo sapiens) (P30305 whole entry, looked up, the tested form may be a part): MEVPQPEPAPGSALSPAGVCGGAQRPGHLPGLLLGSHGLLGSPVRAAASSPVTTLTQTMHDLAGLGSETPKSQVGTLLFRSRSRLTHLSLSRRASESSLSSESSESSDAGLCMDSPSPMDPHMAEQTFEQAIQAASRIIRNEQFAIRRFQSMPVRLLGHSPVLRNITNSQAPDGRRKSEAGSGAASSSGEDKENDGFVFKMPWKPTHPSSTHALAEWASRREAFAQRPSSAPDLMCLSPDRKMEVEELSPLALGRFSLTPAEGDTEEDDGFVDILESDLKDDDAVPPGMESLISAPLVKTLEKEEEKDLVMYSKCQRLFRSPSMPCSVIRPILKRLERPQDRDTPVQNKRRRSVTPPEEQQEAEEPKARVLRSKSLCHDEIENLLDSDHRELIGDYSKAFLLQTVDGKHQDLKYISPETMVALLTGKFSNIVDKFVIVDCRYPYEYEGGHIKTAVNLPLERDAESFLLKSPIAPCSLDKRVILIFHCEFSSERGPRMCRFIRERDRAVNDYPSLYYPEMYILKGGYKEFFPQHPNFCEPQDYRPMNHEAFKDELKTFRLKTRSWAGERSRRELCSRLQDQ

This assay has as its target M-phase inducer phosphatase 2 (Homo sapiens) (UniProt P30305). Put plainly: inhibitors of Cdc25B phosphatase catalytic domain, primary screen, biochemical, OMFP fluorescence (AID 368). Conditions: recombinant Cdc25B, OMFP fluorescence Ex485/Em525; stronger effect = higher value;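 compounds tested at 10 µM final in the well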.
By inhibition is commonly meant the change of the read-out against control, counted positive when it falls. For the molecule `Cc1cc(C)cc(NC(=O)N2CCC(NC(=O)c3ccc(F)cc3)CC2)c1`, the inhibition is 5.11%.
With `CCOC(=O)C(CC)Sc1ncnc2c1nnn2-c1ccc(F)cc1` (stereo unspecified) the figure was -12.7%; with `CC(C)C(c1nnnn1C1CCCC1)N1CCN(c2ccccc2F)CC1` (stereo unspecified), -10.2%; with `CCOC(=O)c1c(C)[nH]c(C(=O)NCc2ccccc2OC)c1C`, 0.611%.
Next, `CCOc1cc(NC(=O)c2ccco2)c(OCC)cc1NC(=O)COc1ccccc1`: 2.37%; `CCn1cc(C(=O)NCC2COc3ccccc3O2)c2cc(OC)c(OC)cc2c1=O` (stereo unspecified): -8.97%.
With `CCOC(=O)N1CCN(C(=O)CSc2ccc(Cl)cc2)CC1` the figure was 3.41%.
`O=C(CCCn1c(=O)oc2ccccc21)Nc1cccnc1`: the inhibition was -11.7%.
Next, `Cc1ccc2c(C(=O)CN3CCCC3)c(C)[nH]c2c1`: -0.2%; `COc1ccc(N2CC(C)Cn3c2nc2c3c(=O)n(Cc3ccccc3F)c(=O)n2C)c(OC)c1` (stereo unspecified): 2.66%; `COc1ccc(C(=O)c2oc3ccc(Br)cc3c2NC(C)=O)cc1`: 1.8%.
As for `Nc1ccc(SCCN2C(=O)c3ccccc3C2=O)cc1`, the inhibition was 3.47%.
On to `CCOC(=O)c1[nH]cnc1C(=O)NC1CCCCC1`, for which the inhibition was -0.873%.
With `CC(C)c1ccc(N2CC(C(=O)Nc3nccs3)CC2=O)cc1` (stereo unspecified) the figure was 3.74%.
With `Cc1cc(=O)oc(C)c1C(=O)NC1CC(C)(C)NC(C)(C)C1` the figure was -30.7%; with `O=C(c1ccc(S(=O)(=O)N2CCOCC2)cc1)N1CCN(c2ccccc2)CC1`, 1.6%; with `COc1ccc(-c2nnn(CC(=O)N(CCO)C(C(=O)NC3CCCC3)c3ccc(F)cc3)n2)cc1` (stereo unspecified), -0.846%.
With `CC(C)(C)Oc1ncc(Br)c(OC(C)(C)C)n1` the figure was -14.4%; with `CCn1ncc(C2=NOC(C(=O)N3CCN(c4ccccc4)CC3)C2)c1C` (stereo unspecified), -17.4%.
Take `Cc1ccc(N)cc1-n1c(C)ccc1C`: the inhibition is 1.36%.
Take `FC(F)(F)c1nnc2sc(-c3ccco3)nn12`: the inhibition was 6.19%.
Consider `CC(C)C1Cc2c(sc3c2c(=O)n(-c2ccccc2)c2nncn32)CO1` (stereo unspecified), for which the inhibition was -39.8%.
Next, `CC1(C)C(=O)Nc2ccccc2N1C(=O)COC(=O)Cn1cnc2ccccc2c1=O`: -9.58%.
Consider `CCOC(=O)C1CCCN(C(=O)C2CCN(c3nnc(-n4cccc4)s3)CC2)C1` (stereo unspecified), for which the inhibition was 6.02%.
Regarding `Cc1ccc(S(=O)(=O)N2CCC(C(=O)OCC(=O)N3CC(=O)Nc4ccccc43)CC2)cc1`, the inhibition is -6.66%.
With `O=S(=O)(Nc1ccc2nc(-c3ccco3)[nH]c2c1)c1ccccc1`, the inhibition was -8.83%.
